GDH-TPI counter: counter-screen for M. tuberculosis FBA inhibitors: GDH-TPI coupled enzymes. inhibition, % at 4.8 µM. 360,000 compounds, 1.2% hits. GDH-TPI coupled enzyme counterscreen, NADH absorbance. AID 588335; in the data active = inhibition above about 30%
Vc quorum ag: inducers of Vibrio cholerae quorum light production without autoinducers | V. cholerae BH1578 lux reporter, luminescence, 6 h | activation, % at 18.7 µM | 350,000 compounds, 0.16% hits | AID 588436; in the data active = activation mostly above about 9.7%, no sharp cut-off
Mtb BioA inh: BioA (M. tuberculosis) enzyme inhibition; purified M. tuberculosis BioA enzyme, plate reader; inhibition, % at 9.99 µM; 360,000 compounds, 0.096% hits; AID 602481; in the data active = inhibition above about 40%
Mtb FBA inh: inhibits M. tuberculosis FBA enzyme | P9WQA3 | purified M. tuberculosis FBA, fluorescence read-out | inhibition, % at 1 µM | 360,000 compounds, 2.3% hits | AID 588726; in the data active = inhibition above about 27%
Target sequence (P9WQA3 whole entry, looked up): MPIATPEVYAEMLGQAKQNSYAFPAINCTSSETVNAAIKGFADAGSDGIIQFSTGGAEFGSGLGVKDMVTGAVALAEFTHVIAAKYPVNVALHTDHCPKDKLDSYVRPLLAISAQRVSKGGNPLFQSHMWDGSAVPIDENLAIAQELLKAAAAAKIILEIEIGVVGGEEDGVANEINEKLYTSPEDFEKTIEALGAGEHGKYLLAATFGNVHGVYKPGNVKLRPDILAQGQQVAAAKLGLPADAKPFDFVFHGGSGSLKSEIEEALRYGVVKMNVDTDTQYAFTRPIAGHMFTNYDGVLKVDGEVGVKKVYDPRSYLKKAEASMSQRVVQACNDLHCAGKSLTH
A number is an active result; i = inactive; nt = not tested or not shown; + = active, no number. In the library only some 3% were active in any assay of this set; here they are far more common.

SMILES | GDH-TPI counter | Vc quorum ag | Mtb BioA inh | Mtb FBA inh
CCCCCn1c(=NC(=O)c2cccnc2)c(C#N)cc2c(=O)n3cccc(C)c3nc21 | i | i | nt | 115.6
O=C(C1CCOCC1)N1CC[C@H]2[C@H](CO)Nc3ccc(Br)cc3[C@H]21 | nt | nt | i | nt
C/C=C/c1cnc2c(c1)C(=O)N([C@H](C)CO)C[C@H](C)[C@@H](CN(C)C(=O)C1CCCCC1)O2 | nt | nt | i | nt
C[C@@H]1CN([C@@H](C)CO)C(=O)c2cccc(NS(=O)(=O)c3ccc(F)cc3)c2O[C@@H]1CN(C)C(=O)NC1CCCCC1 | nt | nt | i | nt
Cc1c(O)ccc2cc(S(=O)(=O)c3ccccc3)c(=O)oc12 | i | i | i | +
C[C@@H]1CCCCO[C@@H](CN(C)CC2CCCCC2)[C@@H](C)CN([C@@H](C)CO)C(=O)c2cc(NC(=O)CCC(F)(F)F)ccc2O1 | nt | nt | i | nt
C[C@@H]1CN([C@H](C)CO)C(=O)Cc2cc(NC(=O)Cn3cnnn3)ccc2O[C@@H]1CN(C)C(=O)NC1CCCCC1 | nt | nt | i | nt
CC(CC(=O)c1ccccc1)=NCCCN=C(C)CC(=O)c1ccccc1 | 60.2 | i | i | i
O=C(O)c1ccc(N/N=C/c2ccc(-c3cccc(Cl)c3)o2)cc1 | 45.7 | i | i | i
CN(C)/C=C/C(=O)c1ccc(N2CCN(c3ncc(C(F)(F)F)cc3Cl)CC2)cc1 | 40.2 | i | i | i
O=C(c1cccc(NS(=O)(=O)c2cccc([N+](=O)[O-])c2)c1)N1CCOCC1 | i | i | i | 156
O=S(=O)(Cc1ccccc1)Nc1ccc(Br)cn1 | i | i | nt | i
O=C(C[C@@H]1C[C@@H]2c3cc(NC(=O)NC4CCCC4)ccc3O[C@@H]2[C@H](CO)O1)NCc1ccc(Oc2ccccc2)cc1 | nt | nt | i | nt
CCS(=O)(=O)Nc1ccc2c(c1)C(=O)N(C)C[C@@H](OC)[C@H](C)CN(CCC(F)(F)F)[C@@H](C)CO2 | nt | nt | i | nt
COc1ccc(C(=O)N[C@H](C(=O)Nc2nc3c(s2)CCCC3)C(C)C)cc1 | i | i | i | +
COC(=O)c1ccccc1NC(=O)/C=C/c1cc(OC)c(OC)c(OC)c1 | 36 | i | i | i
COc1cccc(-c2c(C(=O)N/N=C/c3sccc3C)nnn2-c2nonc2N)c1 | 34.8 | i | i | i
C=CCOc1c(CNc2cccc(C(=O)O)c2)cccc1OCC | i | i | i | i
CC(=O)c1ccc(N2CCc3ccccc3C2)c([N+](=O)[O-])c1 | i | i | i | i
Cn1c(-c2cc3ccccc3oc2=O)nc2ccccc21 | i | i | nt | i
CCn1c(O)c(/C=C2\C=NN=C2c2ccc(C)cc2)sc1=S | i | i | nt | i
C/C(Cl)=C/Cn1c(N2CCCC2)nc2c1c(=O)n(C)c(=O)n2C | i | i | i | i
CCOC(=O)c1c[nH]c(=S)n(-c2ccccc2)c1=O | 39 | i | i | i
CCNC(=O)c1cc2c(=O)n3cccc(C)c3nc2n(Cc2ccc(C)cc2)c1=N | i | i | i | 112
O=C(Cc1ccccn1)N[C@@H]1CC[C@H](CCNC(=O)c2cc(Cl)cc(Cl)c2)O[C@H]1CO | nt | nt | i | nt
SMILES | GDH-TPI counter | Vc quorum ag | Mtb BioA inh | Mtb FBA inh
NC1=NC(=O)C(=Cc2ccccc2)S1 | 31.0 | i | nt | i
COc1ccc(-c2cc3ccc(OCC(N)=O)cc3oc2=O)cc1OC | 32 | i | i | i
Cn1cc(C(=O)N/N=C/c2ccc3c(c2)OCO3)c2ccccc21 | 34 | i | i | i
CCc1cc2c(=O)c(-c3nc4ccccc4[nH]3)coc2c(CN2CCCCC2C)c1O (centres undefined) | i | i | i | i
CN1c2ccc(-c3cccc(F)c3)cc2[C@H]2[C@H](CCN2C(=O)C2CCOCC2)[C@@H]1CO | nt | nt | i | nt
O=c1[nH]c(Nc2ccccn2)cc2ccccc12 | i | i | i | 132
O=c1c2ccccc2nc(SCc2ccccc2Cl)n1Cc1ccccc1 | i | 26 | i | i
NC(=N\N=Cc1ccco1)/C(N)=N/N=Cc1ccco1 | 58 | i | i | i
COc1ccc(NC(=O)N(C)C[C@@H]2Oc3ccc(NS(=O)(=O)c4c(C)noc4C)cc3CC(=O)N([C@H](C)CO)C[C@H]2C)cc1 | nt | nt | i | nt
CCOC(=O)CN1C(=O)/C(=C/c2cccc(Br)c2)Oc2ccccc21 | i | i | i | i
CC(C)NC(=O)Nc1ccc2c(c1)C(=O)N([C@H](C)CO)C[C@H](C)[C@@H](CN(C)C(=O)CCC(F)(F)F)OCCCC[C@@H](C)O2 | nt | nt | i | nt
O=C(O)c1ccc(N/N=C/C=C/c2ccc([N+](=O)[O-])o2)cc1 | 30.9 | i | i | i
Brc1ccccc1-c1nnc2sc(-c3ccc4c(c3)OCCO4)nn12 | i | i | nt | i
Cc1c(Cc2ccccc2)c(=O)oc2cc(O)ccc12 | i | i | i | +
COc1ccc(/C=C/C(=O)Nc2ccccc2C(F)(F)F)cc1OC | 31 | i | i | i
COCCCNC(=O)c1cc2c(=O)n3cccc(C)c3nc2n(C(C)C)c1=N | i | i | i | +
CCOC(=O)N1CCC(Nc2c(-c3ccc(C)cc3)c(=O)c2=O)CC1 | 36.3 | i | i | i

High-throughput results deposited in PubChem by several laboratories.
